For some assays here: Entries with a potency or affinity are not part of this list. Activity calls are given as the source filed them.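 The calls were made as follows, unless noted: active = calcium signal rise above buffer-control mean plus 5 SD in both duplicates, and also a hit in the primary screen; inactive = the rest.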
Columns and labels:
[1] = system: TRPC4 beta (transient receptor potential cation channel C4), mouse; experiment: TRPC4 cation channel opening, retest – cell-based, Fluo4 calcium, HEK293 TRPC4beta/mu-opioid, duplicates, 10 µM, confirmation (AID 2426;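 active = fluorescence ratio normalized to control raised more than 50% in primary screen plus both repeat runs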); conditions: Fluo4 calcium fluorescence, at 10 µM; hits give high values
[2] = system: transient receptor potential cation channel C4 beta (TRPC4), mouse; experiment: TRPC4 cation channel opening, second retest – cell-based, second round, Fluo4, HEK293 TRPC4beta/mu-opioid, 1 µM, confirmation (AID 2461;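 active = primary screen active and over 50% activation in each of two duplicate runs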); conditions: Fluo4 calcium fluorescence, at 1 µM; hits give high values
[3] = system: TRPC4 (transient receptor potential cation channel C4 beta), mouse; experiment: potentiation of DAMGO EC20 TRPC4 response – cell-based, second round, Fluo-4, HEK293 TRPC4beta/mu-opioid, 1 µM, confirmation (AID 2554;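 active = primary screen hit whose fluorescence ratio, in both repeats, exceeds the weak agonist control mean by 3 SD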); conditions: DAMGO EC20, Fluo-4 calcium flux, at 1 µM; hits give high values
[4] = system: TRPC4 beta (transient receptor potential cation channel C4), mouse; experiment: potentiation of DAMGO EC20 TRPC4 response – cell-based, Fluo-4, HEK293 TRPC4beta/mu-opioid, confirmation (AID 2555;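 active = primary screen hit whose calcium fluorescence ratio, in both repeats, exceeds the weak agonist control mean by 3 SD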); conditions: DAMGO EC20, Fluo-4 calcium flux, at 10 µM; hits give high values
[5] = molecular target: Short transient receptor potential channel 4 (Mus musculus) (UniProt Q9QUQ5); experiment: blockers of DAMGO-evoked TRPC4 calcium flux – cell-based, Fluo4, HEK293 TRPC4beta/mu-opioid, confirmation (AID 2636;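 active = calcium signal cut by more than 3 SD below the full-agonist control yet still positive, in both repeats and the earlier primary screen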); conditions: at 10 µM; hits give high values
Short transient receptor potential channel 4 (Mus musculus), sequence (Q9QUQ5 whole entry, looked up): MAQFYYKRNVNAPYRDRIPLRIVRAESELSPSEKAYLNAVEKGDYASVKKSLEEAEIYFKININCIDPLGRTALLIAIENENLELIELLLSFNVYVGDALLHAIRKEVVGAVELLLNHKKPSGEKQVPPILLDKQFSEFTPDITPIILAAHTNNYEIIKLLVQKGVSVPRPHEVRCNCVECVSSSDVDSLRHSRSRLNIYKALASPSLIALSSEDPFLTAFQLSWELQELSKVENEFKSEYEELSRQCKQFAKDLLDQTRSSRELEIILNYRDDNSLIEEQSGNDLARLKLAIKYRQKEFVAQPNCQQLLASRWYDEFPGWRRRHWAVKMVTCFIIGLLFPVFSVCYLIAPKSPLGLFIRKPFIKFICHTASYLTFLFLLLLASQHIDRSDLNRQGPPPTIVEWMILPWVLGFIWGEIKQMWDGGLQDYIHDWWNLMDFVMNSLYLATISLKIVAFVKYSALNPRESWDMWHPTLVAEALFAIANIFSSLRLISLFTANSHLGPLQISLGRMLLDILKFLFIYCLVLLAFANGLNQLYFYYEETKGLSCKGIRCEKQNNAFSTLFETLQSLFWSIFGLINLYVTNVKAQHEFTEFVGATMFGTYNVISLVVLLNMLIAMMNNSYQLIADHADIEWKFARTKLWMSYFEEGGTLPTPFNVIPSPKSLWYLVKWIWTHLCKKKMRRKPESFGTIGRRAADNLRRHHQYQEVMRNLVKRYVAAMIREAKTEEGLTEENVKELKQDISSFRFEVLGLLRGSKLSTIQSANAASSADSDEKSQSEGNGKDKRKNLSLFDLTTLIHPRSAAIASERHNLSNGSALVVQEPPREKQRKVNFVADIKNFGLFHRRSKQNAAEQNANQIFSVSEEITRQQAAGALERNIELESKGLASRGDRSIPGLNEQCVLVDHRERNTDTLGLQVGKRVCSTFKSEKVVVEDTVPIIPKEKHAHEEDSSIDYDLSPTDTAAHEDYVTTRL

[6] = molecular target: Short transient receptor potential channel 4 (Mus musculus) (UniProt Q9QUQ5); experiment: blockers of DAMGO-evoked TRPC4 calcium flux – cell-based, second round, Fluo4, HEK293 TRPC4beta/mu-opioid, 1 µM, confirmation (AID 2637;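 active = calcium signal ratio cut to more than 3 SD under the fully stimulated control mean yet still positive, in both repeats and the primary screen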;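 as to inhibition: percent of integrated ratio relative to wells lacking test compound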); conditions: at 1 µM; hits give high values
[7] = molecular target: Short transient receptor potential channel 4 (Mus musculus) (UniProt Q9QUQ5); experiment: calcium entry via TRPC4 opening agents – cell-based, HEK293 TRPC4/mu-opioid, Fluo-4 calcium, dose response (AID 434937;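 active = primary screen activator hit with a dose response curve and TRPC4 channel activation at any tested dose; inactive = no activation, no dose response, or not a primary hit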)
[8] = molecular target: Short transient receptor potential channel 4 (Mus musculus) (UniProt Q9QUQ5); experiment: potentiation of DAMGO-evoked TRPC4 calcium signal – cell-based, HEK293 TRPC4/mu-opioid, Fluo-4 calcium, EC20 DAMGO, dose response (AID 434941;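 active = earlier screen potentiator hit that boosts the TRPC4 ion channel at some dose, with a dose response; inactive = no potentiation, no dose response, or not a prior hit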;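 also: calcium entry triggered by an EC20 dose of DAMGO at the co-expressed mu-opioid receptor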)
[9] = molecular target: Short transient receptor potential channel 6 (Mus musculus) (UniProt Q61143); experiment: TRPC6 blockade by TRPC4 inhibitor hits – cell-based, HEK293, membrane potential dye, duplicate, selectivity assay for TRPC4 inhibitor project, confirmation (AID 434948;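 active = active in primary screen and both duplicates, each dropping signal beyond three positive-control SD with fluorescence still positive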); conditions: HEK293 TRPC6, membrane potential dye fluorescence, at 10 µM, stimulated with maximal-effect acetylcholine; hits give high values
Short transient receptor potential channel 6 (Mus musculus), sequence (Q61143 whole entry, looked up): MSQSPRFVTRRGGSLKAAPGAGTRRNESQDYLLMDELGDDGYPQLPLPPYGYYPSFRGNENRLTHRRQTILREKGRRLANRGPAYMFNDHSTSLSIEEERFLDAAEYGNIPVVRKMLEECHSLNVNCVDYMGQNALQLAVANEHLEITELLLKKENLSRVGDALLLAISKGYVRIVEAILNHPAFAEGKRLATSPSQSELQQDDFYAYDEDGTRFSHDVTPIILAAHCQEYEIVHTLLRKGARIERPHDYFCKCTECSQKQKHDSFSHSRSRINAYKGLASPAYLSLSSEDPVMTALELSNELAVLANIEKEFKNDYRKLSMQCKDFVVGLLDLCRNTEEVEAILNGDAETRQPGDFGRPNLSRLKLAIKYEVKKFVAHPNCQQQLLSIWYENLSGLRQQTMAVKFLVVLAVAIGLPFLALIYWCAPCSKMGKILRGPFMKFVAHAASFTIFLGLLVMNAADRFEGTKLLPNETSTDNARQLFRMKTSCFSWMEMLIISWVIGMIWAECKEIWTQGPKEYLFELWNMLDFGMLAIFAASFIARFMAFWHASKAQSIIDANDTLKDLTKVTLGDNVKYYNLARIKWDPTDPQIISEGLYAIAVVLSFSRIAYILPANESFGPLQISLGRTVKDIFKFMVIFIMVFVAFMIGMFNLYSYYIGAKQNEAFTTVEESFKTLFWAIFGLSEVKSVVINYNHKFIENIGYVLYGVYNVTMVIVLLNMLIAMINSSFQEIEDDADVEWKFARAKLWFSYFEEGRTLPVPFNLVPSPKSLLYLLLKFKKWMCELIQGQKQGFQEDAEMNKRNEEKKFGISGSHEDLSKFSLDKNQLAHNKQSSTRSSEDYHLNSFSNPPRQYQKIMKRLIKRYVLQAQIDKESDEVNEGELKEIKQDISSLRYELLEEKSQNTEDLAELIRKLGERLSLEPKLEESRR

[10] = molecular target: Short transient receptor potential channel 6 (Mus musculus) (UniProt Q61143); experiment: TRPC6 opening by TRPC4 activator hits – cell-based, HEK293, membrane potential dye, duplicate, selectivity assay for TRPC4 activator project, confirmation (AID 434950;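 active = membrane potential signal rise above negative control mean plus 3 SD in both duplicates, also active in the earlier TRPC4 screen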); conditions: HEK293 TRPC6, membrane potential fluorescence, at 10 µM; activation: hits give high values; outcome: activation
[11] = molecular target: Short transient receptor potential channel 6 (Mus musculus) (UniProt Q61143); experiment: positive modulators of mouse TRPC6 channel – HEK293 cells, membrane potential dye, duplicate, selectivity assay for TRPC4 potentiator project, confirmation (AID 434952;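 active = compound raising the membrane signal above positive-control mean plus 3 SD in both repeats, and a primary screen hit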); conditions: HEK293 TRPC6, membrane potential dye fluorescence, at 10 µM, maximal acetylcholine added after compound; hits give high values
[12] = molecular target: Short transient receptor potential channel 4 (Mus musculus) (UniProt Q9QUQ5); experiment: calcium flux activators in TRPC4/5HT1a cells, counter-screen for TRPC4 activator project, cell-based, second counter screen, HEK293 TRPC4/5HT1a, Fluo-4 (AID 434977); conditions: Fluo-4 calcium flux, at 10 µM; hits give high values
[13] = serotonin-gated TRPC4 signal block – cell-based, second counter screen, HEK293 TRPC4/5HT1a, Fluo-4, counter-screen for TRPC4 inhibitor project, confirmation (AID 434978;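 active = primary screen active whose calcium signal fell more than 3 SD beyond the full-serotonin control mean in both duplicate plates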;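 as to outcome: serotonin given first at submaximal then at maximal dose after compound preincubation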); conditions: Fluo-4 calcium flux, at 10 µM, serotonin added to trigger calcium flux; hits give high values
[14] = system: TRPC4 (mouse), co-expressed with 5HT1a in HEK293; experiment: enhancement of serotonin-evoked TRPC4 response – cell-based, second counter screen, HEK293 TRPC4/5HT1a, Fluo-4, counter-screen for TRPC4 potentiator project, confirmation (AID 434979;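 active = signal rise over 3 SD above mean of control wells given weak agonist, in both repeats and first screen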); conditions: Fluo-4 calcium flux, at 10 µM, serotonin added at its EC20 dose; hits give high values
[15] = nonspecific calcium rise without TRPC4 – cell-based, HEK293 mu-opioid receptor line, counter-screen for TRPC4 activator project, confirmation (AID 449723;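 active = hit in primary screen, with calcium signal over 5 SD above buffer well mean in both duplicates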;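 also: counter screen cells carry the mu-opioid receptor alone and lack TRPC4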); conditions: HEK293 mu-opioid cells, Fluo-4 calcium fluorescence, at 10 µM; hits give high values
[16] = nonspecific potentiation of DAMGO calcium response – cell-based, HEK293 mu-opioid receptor line, counter-screen for TRPC4 allosteric potentiator project, confirmation (AID 449724;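 active = calcium signal rise more than 3 SD above the low-dose agonist control mean, in both duplicate plates and the primary screen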); conditions: HEK293 mu-opioid receptor cells, Fluo-4 calcium flux, at 10 µM, compound added before EC20 DAMGO stimulus; hits give high values

Structure (SMILES) | outcome [1] | outcome [2] | outcome [3] | outcome [4] | inhibition [5] | inhibition [6] | outcome [7] | outcome [8] | outcome [9] | outcome [10] | outcome [11] | outcome [12] | outcome [13] | outcome [14] | outcome [15] | outcome [16] | outcome [6] | inhibition [13] | inhibition [9]
Cc1nc2ccccc2n1CC(O)COc1ccccc1Cl (stereo not drawn) | inactive | inactive | inactive | inactive | 72% (active) | 40% (active) | inactive | inactive | inactive | inactive | inactive | inactive | inactive | inactive | inactive | inactive |  |  | 
COc1ccc(Nc2c3c(nc4ccccc24)CCC3)cc1 | inactive | inactive | inactive | inactive | 98% (active) |  | inactive | inactive | inactive | inactive | inactive | inactive |  | inactive | inactive | inactive | inactive | 22.1% (active) | 
Cc1ccc(S(=O)(=O)c2cnc(-c3ccccc3)nc2N2CCN(C)CC2)cc1 | inactive | inactive | inactive | inactive | 64% (active) |  | inactive | inactive | inactive | inactive | inactive | inactive | inactive | inactive | inactive | inactive | inactive |  | 
CC1CCCN1CC#CC(O)(c1ccccc1)c1ccccc1 (stereo not drawn) | inactive | inactive | inactive | inactive | 79% (active) | 62% (active) | inactive | inactive |  | inactive | inactive | inactive |  | inactive | inactive | inactive |  | 33.5% (active) | 13.5% (active)
O=C(COC(=O)c1c(Cl)cccc1Cl)Nc1ccccc1Br | inactive | inactive | inactive | inactive | 71% (active) |  | inactive | inactive | inactive | inactive | inactive | inactive |  | inactive | inactive | inactive | inactive | 29.5% (active) | 
Cc1nn(C(=O)c2cccnc2)c(C)c1Sc1ccccc1 | inactive | inactive | inactive | inactive | 92% (active) |  | inactive | inactive | inactive | inactive | inactive | inactive |  | inactive | inactive | inactive | inactive | 16.5% (active) | 
CCOc1cc(CNCc2cccs2)ccc1OCC(=O)NC(C)(C)C | inactive | inactive | inactive | inactive | 98% (active) | 49% (active) | inactive | inactive | inactive | inactive | inactive | inactive | inactive | inactive | inactive | inactive |  |  | 
Cc1nn(C)c(C)c1Sc1ccc(Br)cc1 | inactive | inactive | inactive | inactive | 82% (active) |  | inactive | inactive | inactive | inactive | inactive | inactive |  | inactive | inactive | inactive | inactive | 24.8% (active) | 

Source: PubChem BioAssay
